m5-HT2A agonist: mouse HTR2A agonism via beta-arrestin recruitment; CHO-K1 mHTR2A beta-arrestin complementation, luminescence; percent of 30 µM serotonin response; activation, % at 7.6 µM; 360,000 compounds, 0.66% hits; AID 624169;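 active means activation above a run cutoff, the mean activation of all tested compounds plus 3 SD, cut at about 14% in these data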
HGIII-sPLA2 inh: Inhibits HGIII-sPLA2 liposome hydrolysis, primary screen; Q9NZ20; QFRET BODIPY PC-A2 liposome hydrolysis, fluorescence; inhibition, % at 12.2 µM; 370,000 compounds, 0.56% hits; AID 743126;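 active means inhibition above mean plus 3 SD of compounds lying within the high and low control bounds, cut at about 19% in these data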
MOR-DOR inv ag: inverse agonist of human OPRM1-OPRD1 heterodimerization; P35372+P41143; cell-based MOR-DOR heterodimer luminescence, inverse agonism; inhibition, % at 9.3 µM; 340,000 compounds, 0.21% hits; in the data active means inhibition above about 22%, passing the limit was not always enough
Target sequence (P35372 whole entry, looked up): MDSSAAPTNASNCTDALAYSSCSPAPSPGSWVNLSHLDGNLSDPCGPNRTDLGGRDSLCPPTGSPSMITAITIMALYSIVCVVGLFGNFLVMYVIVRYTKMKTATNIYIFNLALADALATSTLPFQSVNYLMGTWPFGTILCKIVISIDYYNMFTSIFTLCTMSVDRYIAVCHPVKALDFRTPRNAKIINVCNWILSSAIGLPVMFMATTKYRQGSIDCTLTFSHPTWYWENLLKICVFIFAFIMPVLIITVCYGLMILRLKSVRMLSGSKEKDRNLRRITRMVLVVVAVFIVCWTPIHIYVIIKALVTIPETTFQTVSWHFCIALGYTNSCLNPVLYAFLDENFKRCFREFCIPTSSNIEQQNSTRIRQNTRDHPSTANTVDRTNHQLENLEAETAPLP
Target sequence (P41143 whole entry, looked up): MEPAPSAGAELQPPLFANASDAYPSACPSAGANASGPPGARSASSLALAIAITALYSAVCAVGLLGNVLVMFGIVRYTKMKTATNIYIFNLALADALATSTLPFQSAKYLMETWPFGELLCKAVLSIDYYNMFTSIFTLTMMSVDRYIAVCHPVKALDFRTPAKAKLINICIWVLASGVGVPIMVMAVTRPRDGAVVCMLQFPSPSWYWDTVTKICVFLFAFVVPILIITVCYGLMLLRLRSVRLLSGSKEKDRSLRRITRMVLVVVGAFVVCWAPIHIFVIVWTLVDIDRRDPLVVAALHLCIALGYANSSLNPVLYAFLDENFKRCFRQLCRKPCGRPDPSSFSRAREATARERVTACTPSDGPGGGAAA
HTR5A inv ag: HTR5A inverse agonism, opioid heterodimer counter-screen. P47898. HTR5A cell line, luminescence. inhibition, % at 9.3 µM. 340,000 compounds, 0.083% hits; in the data active means inhibition mostly above about 23%, no sharp cut-off; inactive means mostly below about 18%
OPRM1-OPRD1 ag: agonists of human mu-delta opioid receptor heterodimerization; P35372+P41143; 340,000 compounds, 0.3% hits; cells, OPRM1-OPRD1 heterodimerization, luminescence; activation, % at 9.3 µM
HTR5A ag ctr: counter-screen for OPRM1-OPRD1 agonists: human HTR5A agonism | P47898 | HTR5A agonist assay, luminescence, cell-based | activation, % at 9.3 µM | 340,000 compounds, 0.61% hits | AID 504692; in the data active means activation mostly above about 9.5%, no sharp cut-off; inactive means mostly below about 7.6%
MOR-DOR ag conf: OPRM1-OPRD1 heterodimer agonism, confirmation; shares compounds with OPRM1-OPRD1 ag; activation, % at 9.3 µM; AID 504904; cells, MOR-DOR heterodimerization, luminescence complementation; 830 compounds, 45% hits
HTR5A ag counter: counter-screen for OPRM1-OPRD1 agonists: human HTR5A agonism; shares compounds with OPRM1-OPRD1 ag; HTR5A agonist counterscreen, cell luminescence; AID 504905; activation, % at 9.3 µM; 830 compounds, 8% hits; in the data active means activation above about 17%
Large screens that a line does not name were inactive (follow-up assays come after a bar, where shown); ! = a repeat was not active. Shown are actives, neighbours in structure and some others; about 2.2% of the full set was active somewhere. Unless noted, no stated cut-off is given here; in the data, active means activation above about 18%; inactive means the rest.

CC(=O)OC(C)(C)/C=C/C(=O)[C@](C)(O)C1[C@H](O)C[C@@]2(C)C3CC=C4C(C[C@H](O)C(=O)C4(C)C)[C@]3(C)C(=O)C[C@]12C (some centres not stated)	m5-HT2A agonist 16 (no result: HGIII-sPLA2 inh)
COc1ccc(C(CNC(=O)Cc2ccc(Cl)c(Cl)c2)N(C)C)cc1 (configuration not stated)	OPRM1-OPRD1 ag 121.2 | MOR-DOR ag conf inactive | HTR5A ag counter inactive
Cn1cc[n+](C)c1P(=S)(c1ccccc1)c1ccccc1	OPRM1-OPRD1 ag 39 | MOR-DOR ag conf inactive | HTR5A ag counter inactive
COc1ccc(C(CNC(=O)Cc2ccc(Cl)c(Cl)c2)N2CCCCC2)cc1 (configuration not stated)	none
CC(NC(=O)OC1CC2CCC1(C)C2(C)C)P(=O)(Oc1ccccc1)Oc1ccccc1 (configuration not stated)	none (no result: m5-HT2A agonist, MOR-DOR inv ag, HTR5A inv ag, OPRM1-OPRD1 ag, HTR5A ag ctr)
CCOC(=O)C1(CCc2ccccc2)CCN(Cc2cccc3cnccc23)CC1	none
CCc1ccc(CN2CCN(C(=O)Cc3ccccc3)CC2)cc1	none
Cn1cccc1CNCCc1ccc(F)cc1	none
NC(Cc1ccc(F)cc1)c1csc(Nc2ncccn2)n1 (configuration not stated)	none (no result: MOR-DOR inv ag, HTR5A inv ag, OPRM1-OPRD1 ag, HTR5A ag ctr)
CNc1cc(Cl)c2nonc2c1[N+](=O)[O-]	MOR-DOR inv ag 33
Fc1ccc2nc(-c3ccc(CN4CCC(n5nnc6ccccc65)CC4)cc3)c(-c3ccccc3)nc2c1	none (no result: m5-HT2A agonist, MOR-DOR inv ag, HTR5A inv ag, OPRM1-OPRD1 ag, HTR5A ag ctr)
Cc1cccc(C(C)c2cnc[nH]2)c1C (configuration not stated)	none (no result: m5-HT2A agonist, MOR-DOR inv ag, HTR5A inv ag, OPRM1-OPRD1 ag, HTR5A ag ctr)
CCC1CN(C)CCC1(OC(C)=O)c1ccccc1 (configuration not stated)	OPRM1-OPRD1 ag 24.7 | MOR-DOR ag conf 22.9 | HTR5A ag counter inactive
Cc1ncoc1C(=O)NCC1=C(c2ccc3ccccc3c2)C[C@@H]2CC[C@H]1N2Cc1ccco1	none (no result: MOR-DOR inv ag, HTR5A inv ag, OPRM1-OPRD1 ag, HTR5A ag ctr)
CC(=O)OC1C2CCCC1C(N1CCCC1)CC2 (configuration not stated)	HTR5A ag ctr 13!
CC12CCC(O)CC1CCC1C2CCC2(C)C(C3=CC(=O)OC3)C(O)CC12O (configuration not stated)	OPRM1-OPRD1 ag 69, HTR5A ag ctr 33
CC1(C)CN=C(Nc2ccccc2C(F)(F)F)S1	HTR5A ag ctr 11
c1ccc2c(CCNC3=NCCC3)c[nH]c2c1	HTR5A ag ctr 11
O=C1C(=O)c2ccccc2-c2ccccc21	OPRM1-OPRD1 ag 40 | MOR-DOR ag conf inactive | HTR5A ag counter inactive
COc1ccc([C@@H]2C[C@H]3[C@@H](CN2)CON3C)cc1	none (no result: m5-HT2A agonist, MOR-DOR inv ag, HTR5A inv ag, OPRM1-OPRD1 ag, HTR5A ag ctr)
COC(=O)C1=C[C@H]([C@@H](C)[C@H](OC)c2ccccc2Br)[C@@H]2[C@H]1c1ccccc1N2C	none (no result: m5-HT2A agonist, MOR-DOR inv ag, HTR5A inv ag, OPRM1-OPRD1 ag, HTR5A ag ctr)
CO[C@H]1C=CCCC=CC(=O)O[C@H]([C@H](C)C(=O)CCCC2CC(=O)NC(=O)C2)C(C)=C[C@@H](C)[C@@H]1O	none (no result: MOR-DOR inv ag, HTR5A inv ag, OPRM1-OPRD1 ag, HTR5A ag ctr)
CC(=O)c1ccc2c(c1)C1C(Cl)C(Sc3ccccc3[N+](=O)[O-])CC1C(c1ccccc1[N+](=O)[O-])N2 (configuration not stated)	HTR5A ag ctr 11
CC(NC(=O)OCc1ccccc1)P(=O)(Oc1ccccc1)Oc1ccccc1 (configuration not stated)	none (no result: m5-HT2A agonist, MOR-DOR inv ag, HTR5A inv ag, OPRM1-OPRD1 ag, HTR5A ag ctr)
CCN(CC)c1ccc(/C=N/c2sc3c(c2C#N)C2CCN3CC2)c(O)c1	MOR-DOR inv ag 42 (no result: HGIII-sPLA2 inh)
O=C1CCCN1C(=O)c1cncc(Br)c1	none
CCn1nc(-c2ccccc2)nc2c(=O)n(C)c(=O)nc1-2	OPRM1-OPRD1 ag 24 (no result: HGIII-sPLA2 inh)
N#Cc1c(/N=C/c2c(O)n(Cc3ccco3)c(=O)[nH]c2=O)sc2c1CCCC2	m5-HT2A agonist 19
CCOC(=O)C1(CCc2ccccc2)CCN(Cc2cccc3c2OCO3)CC1	OPRM1-OPRD1 ag 35.5 | MOR-DOR ag conf inactive | HTR5A ag counter inactive
O=C(Nc1cc(Cl)cc(Cl)c1)N1Cc2ccccc2-n2nncc2C1	none (no result: MOR-DOR inv ag, HTR5A inv ag, OPRM1-OPRD1 ag, HTR5A ag ctr)
C=C1C(=O)C(C)=C2C(=O)N3Cc4[nH]c5ccccc5c4CC3(C(=O)OC)C12 (configuration not stated)	none (no result: m5-HT2A agonist, MOR-DOR inv ag, HTR5A inv ag, OPRM1-OPRD1 ag, HTR5A ag ctr)
COC(=O)C1C(c2ccc(C)cc2)CC2CCC1N2C (configuration not stated)	none (no result: m5-HT2A agonist, MOR-DOR inv ag, HTR5A inv ag, OPRM1-OPRD1 ag, HTR5A ag ctr)
Cc1cc([N+](=O)[O-])c(Cl)cc1NC(=O)C(C)C	none
NC(=Nc1ccccc1)NN=Cc1c[nH]c2ccccc12	HTR5A ag ctr 13
c1ccc(CNC2CCCCCCC2)cc1 (tested in a mixture with another compound)	none
C[C@]12CC[C@H]3C(CCC4(O)CC(O)CC[C@]34C=O)C1=CC[C@H]2c1ccc(=O)oc1 (some centres not stated)	OPRM1-OPRD1 ag 67, HTR5A ag ctr 23 | MOR-DOR ag conf 33 | HTR5A ag counter 23
CN1CCCC(C(=O)c2ccc(Cl)cc2)C1 (configuration not stated)	OPRM1-OPRD1 ag 21 | MOR-DOR ag conf inactive | HTR5A ag counter inactive
Cc1nc2c(=O)n(C)c(=O)nc-2n(C)n1	OPRM1-OPRD1 ag 20.2 | MOR-DOR ag conf 21.9 | HTR5A ag counter inactive
CC1(C)C[C@H]2C=C(C=O)[C@]3(C=O)C[C@]3(C)[C@H]2C1	HTR5A ag ctr 42
CCOC(=O)C1(CCc2ccccc2)CCN(Cc2csc(C(C)=O)c2)CC1	OPRM1-OPRD1 ag 63.3 | MOR-DOR ag conf inactive | HTR5A ag counter 18.0
CN(C)c1ccccc1	none (no result: MOR-DOR inv ag, HTR5A inv ag, OPRM1-OPRD1 ag, HTR5A ag ctr)
C=Cc1cc(OC)c2c(c1)c(=O)oc1c2cc(OC)c2c(O)ccc(C3OC(C)C(O)C(C)(O)C3O)c21 (configuration not stated)	none
Cc1cc(NC(=O)COC(=O)c2c(C)nn(Cc3ccccc3Cl)c2Cl)no1	none
CC(C)(C)NC(=O)C1CN=C(c2ccccc2)c2cc(Cl)ccc2N1C(=O)C1CCC1 (configuration not stated)	none (no result: m5-HT2A agonist, MOR-DOR inv ag, HTR5A inv ag, OPRM1-OPRD1 ag, HTR5A ag ctr)
C=C1C(=O)O[C@@H]2C[C@@H](C)[C@@H]3C=CC(=O)[C@@]3(C)[C@@H](OC(=O)CC(=O)O[C@H]3[C@@H]4C(=C)C(=O)O[C@@H]4C[C@@H](C)[C@@H]4C=CC(=O)[C@]43C)[C@H]12	MOR-DOR inv ag 46

Screening data deposited in PubChem BioAssay by The Scripps Research Institute Molecular Screening Center.
